# Assay results published in PubChem BioAssay.
# Several values for one entry are separate records, joined by “and”; a condition that tells them apart may be missing. Identical values can stand only once. A number with no mark means an inactive call. No rule for the calls is given here.
# Biological target: Pantothenate synthetase (Mycobacterium tuberculosis (strain ATCC 25618 / H37Rv)) (UniProt P9WIL5)
# Test: Recombinant Mtb pantothenate synthetase (PanC) inhibitors, coupled enzyme, confirmatory (AID 375);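 also: 0% = full reaction with vehicle and 100% = no enzyme background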
# Conditions: coupled enzyme assay; at 10 µM, active compounds read high
# Chain of Pantothenate synthetase (Mycobacterium tuberculosis (strain ATCC 25618 / H37Rv)) (P9WIL5 whole entry, looked up): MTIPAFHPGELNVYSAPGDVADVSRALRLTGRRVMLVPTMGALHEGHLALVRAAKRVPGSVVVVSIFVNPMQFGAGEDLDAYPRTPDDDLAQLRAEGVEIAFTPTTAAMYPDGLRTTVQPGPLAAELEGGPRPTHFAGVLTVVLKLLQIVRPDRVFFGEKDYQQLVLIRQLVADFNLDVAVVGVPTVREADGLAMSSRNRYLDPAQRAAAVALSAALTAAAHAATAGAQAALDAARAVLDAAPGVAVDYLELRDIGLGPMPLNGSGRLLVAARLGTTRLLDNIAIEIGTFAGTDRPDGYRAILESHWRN
row,SMILES,inhibition
1,CC(=NCC1CCNCC1)C1=C(O)CC(C)(C)CC1=O,0%
2,CC1CCN(c2oc(-c3ccccc3F)nc2C#N)CC1,4%
3,COc1ccc(-n2ncc3c(NCc4cccs4)ncnc32)cc1,0%
4,CCc1cccc2c(=O)c(C(=O)NCCN3CCOCC3)c[nH]c12,10%
5,COCc1nnc(NC(=O)CCCOc2ccccc2)s1,0%
6,COc1ccc(CCN(C)CCCC(C#N)(c2cc(OC)c(OC)c(OC)c2)C(C)C)cc1OC (centres undefined),0%
7,COC(=O)c1sc(S(=O)(=O)Nc2ccc3cn[nH]c3c2)c(C(=O)OC)c1C,0%
8,CCCSCCCNC(=O)Cn1cc2c(n1)CCC(C)C2 (centres undefined),2%
9,COc1ccc(C(=O)Nc2nc(C)c(C(=O)N(C)C)s2)cc1OC,0%
10,O=C(NCCC1=CCCCC1)C1CCN(C(=O)Nc2ccccc2)CC1,0%
11,CC(C)OC(=O)C(CC(=O)O)NCc1ccccc1 (centres undefined),1%
12,COc1ccc(C2C(C(C)=O)=C(O)C(=O)N2C)c(OC)c1 (centres undefined),0%
13,COc1ccccc1C1(CC(=O)N2CCOCC2)CCOC(C(C)C)C1 (centres undefined),2%
14,O=C(NCC(c1cccnc1)N1CCOCC1)c1ccco1 (centres undefined),2%
15,CC(C)(C)c1ccccc1NC(=O)c1cccnc1,10%
16,Nc1nnc(C(=O)c2ccccc2N)s1,0%
17,Cc1cccc(NC(=O)Nc2cccc(C#N)c2)n1,1%
18,COc1ccc2cc(CN(CCO)C(=O)c3ccccc3F)c(=O)[nH]c2c1,5%
19,O=C(NCC(=O)N(c1cnc2ccccc2c1)C(C(=O)NC1CCCC1)c1ccncc1)c1ccco1 (centres undefined),0%
20,COCCn1c(SCC(=O)Nc2nnc(C)s2)nnc1-c1ccncc1,7%

row,SMILES,inhibition
1,COc1ccc(C2/C(=C(/O)c3ccccc3)C(=O)C(=O)N2C)cc1 (centres undefined),0%
2,CCC1(C)Cc2c(C#N)c(N)n(N)c(=S)c2CO1 (centres undefined),0%
3,Cc1nc(NC(=O)c2csc3ccccc23)sc1C,0%
4,COc1cccc(C2C(C(=O)c3ccc(C)o3)=C(O)C(=O)N2CCCN(C)C)c1 (centres undefined),0%
5,CCc1ccccc1NC(=O)CCc1nc(-c2ccc(C)cc2)no1,0%
6,O=S(NCc1ccco1)C12CC3CC(CC(C3)C1)C2 (centres undefined),0%
7,CCOC(=O)N1CCN(C(=O)CN(Cc2ccccc2)S(=O)(=O)c2ccc(OC)c(C)c2)CC1,5%
8,O=c1c2cc3ccccc3n2cnn1Cc1ccccc1F,0%
9,COc1ccc(NC(=O)c2oc3ccccc3c2NC(=O)c2ccco2)cc1,0%
10,O=C(OCCCCN1C(=O)c2ccccc2C1=O)c1n[nH]c2ccccc12,2%
11,COc1c(Br)cc2c(C)c(C(=O)O)oc2c1Br,2%
12,CC1=C(C#N)C(c2ccc3ncccc3c2)C(C#N)=C(C)N1,4%
13,CC(C)(C)c1cc(NC(=O)c2cc(F)c(F)c(F)c2F)no1,0%
14,Cc1nnc(NC(=O)C2CCCO2)s1 (centres undefined),3%
15,c1ccc(CN(CC2=NCCN2)c2ccccc2)cc1,0% and 2%
16,CC(NS(=O)(=O)c1ccc(F)cc1)C(c1cccs1)N1CCN(C)CC1 (centres undefined),0%
17,Cc1noc(C)c1S(=O)(=O)N1CCCC(C(=O)NCCc2ccc(Cl)cc2)C1 (centres undefined),3%
18,Fc1cccc(Nc2ncnc3c2cnn3-c2ccccc2)c1,2%
19,CC1CCCCN1S(=O)(=O)c1ccc(NC(=O)c2cccs2)cc1 (centres undefined),0%
